An excerpt weighted towards active compounds, which were near 4.5% of everything screened.
Jurkat NFkB inh: lowers PMA/ionomycin-induced NF-kB signal in Jurkat cells; inhibition, % at 4 µM; PMA/ionomycin-induced NF-kB luciferase reporter, luminescence; 330,000 compounds, 0.53% hits; in the data active means inhibition above about 50%
Beta apoptosis: blocks beta cell apoptosis; INS-1E cytokine-induced death, ATP luminescence, 48 h; percent of positive-control rescue, neutral wells zero; protection from apoptosis, % (test concentration not listed); 300,000 compounds, 0.8% hits; AID 435005;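 active means Every replicate reaches about 75%, or at least half do and their mean reaches it too, limit read from the data; inconclusive means At least half of replicates reach the limit but their mean does not; inactive means Under half of replicates reach the limit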;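 further: 0% = cytokine-treated negative control wells and 100% = positive control rescue; higher means more ATP so stronger rescue from cytokine killing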
CSC inhib: blocks cancer stem cells; cancer stem cell-like cells viability, luminescence; inhibition, % at 7.5 µM; 300,000 compounds, 1.1% hits; AID 2717; in the data active means inhibition above about 75%; inconclusive means no clear call, values can overlap the other calls; tested in HMLE shEcad cells
Gli-Sufu antag: blocks Gli-Sufu signaling in a luciferase reporter. Sufu-KO-LIGHT fibroblasts, Gli luciferase reporter luminescence. inhibition, % at 5 µM. 340,000 compounds, 0.74% hits. AID 588413;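 active means inhibition above about 55%, limit read from the data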;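 further: 0% = DMSO-treated cells and 100% = wells with medium but no cells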
Mdm2 MdmX PPI: disrupts the human Mdm2-MdmX interaction. O15151+Q00987. SaOS-2 split-luciferase Mdm2/MdmX complementation, luminescence. inhibition, % at 8 µM. 330,000 compounds, 3% hits;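 active means inhibition of at least 50% at 8 µM in the primary screen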
697 NFkB inh: inhibitors of the PMA/ionomycin-induced NF-kB reporter in 697 B cells | inhibition, % at 4 µM | 330,000 compounds, 0.33% hits | 697 B-cell NF-kB luciferase reporter, 16 h; in the data active means inhibition above about 35%
Numbers without * were called inactive; u = inconclusive; x = no result given.

SMILES	Jurkat NFkB inh	Beta apoptosis	CSC inhib	Gli-Sufu antag	Mdm2 MdmX PPI	697 NFkB inh
CCN1CCN(S(=O)(=O)c2ccc(-c3cc(C)no3)s2)CC1	4	-10	-3	2	4	16
C/C=C(/CCC1NCCc2c1[nH]c1ccccc21)[Si](C)(C)C (centres undefined)	x	x	x	12	x	x
CC(C)Cn1c(N)c(C(=O)COC(=O)CC23CC4CC(CC(C4)C2)C3)c(=O)n(C)c1=O	47	105*	64	0	27	-15
Cc1cc2cc(CN3C(=O)c4ccccc4C3=O)ccc2n1C	-4	100*	19	1	5	11
Cn1c(CNC(=O)CNC(=O)Cc2ccccc2)cc(=O)n(C)c1=O	2	2	-25	-6	24	4
Cc1ccc(NC(=O)C2C3CCC(O3)C2C(=O)O)cc1Cl (centres undefined)	8	-1	5	3	27	-7
COc1ccc2[nH]c3c(NCCC4=CCCCC4)ncnc3c2c1	x	x	x	68*	x	x
CN(C)S(=O)(=O)c1ccc(Cl)c(NC(=O)CSc2nc3c(cc2C#N)C(=O)CC(C)(C)C3)c1	-2	-2	12	9	13	14
O=C(c1cnn(C(=O)CN2CCCC2=O)c1)c1ccccc1O	9	-6	-7	-7	7	18
Cc1ccccc1Cn1ccc(=NCc2ccccc2)cc1	24	103*	0	-4	25	25
COC(=O)c1c(NC(=O)CSc2nnc(C)c(=O)[nH]2)sc(C)c1C	-15	x	6	-5	-21	-4
C#CCOCCOCCOCCNc1nc(N2CCN(C(=O)CCCCCCCCCCNC(=O)[C@H]([C@@H](C)CC)n3cc(CCCCN=C(N)N)nn3)CC2)nc(N2CCN(C(=O)CCCCCCCCCCNC(=O)[C@H](CCCCN)n3cc(C[C@@H](C)CC)nn3)CC2)n1	9	98*	102*	x	49	-34
O=C(N/N=C/c1cc([N+](=O)[O-])ccc1O)c1cc(-c2ccccc2)nc2ccccc12	-5	117*	39	25	43	-106
COc1ccc(NC(=O)CN(C)C(=O)/C=C/c2ccc(S(=O)(=O)N3CCCCCC3)cc2)cc1	-4	75*	14	-4	27	18
C[C@H](CO)N1C[C@H](C)[C@@H](CN(C)C(=O)NC2CCCCC2)Oc2c(NC(=O)Nc3ccc(C(F)(F)F)cc3)cccc2C1=O	-12	u	x	22	28	-8
C=CCn1c(=N)n(CC(=O)c2cccc([N+](=O)[O-])c2)c2ccccc21	-24	-7	7	8	20	-20
S=C(NN=C(c1ccccc1)c1ccccn1)N(Cc1ccccn1)Cc1ccccn1	x	x	x	69*	x	x
O=C1C=C(c2ccc(Cl)c(C(F)(F)F)c2)C[C@@H](c2ccc3c(c2)OCO3)C1	-3	-3	110*	0	18	-2
Cc1ccc2c(c1)-n1c(nc3ccccc3c1=O)C(Cc1ccccc1)NC2=O (centres undefined)	20	-3	x	x	32	-1
O=C(Cc1ccccc1)N/N=C/c1ccc([N+](=O)[O-])s1	35	88*	9	3	15	7
O=C(CCN1CCOCC1)N1CCCC(Nc2cccc(F)c2)C1 (centres undefined)	-1	-1	-10	-24	13	15
c1ccc(-c2nnc3sc(CN4CCc5ccccc54)cn23)cc1	9	17	76*	45	11	-17
COc1cc2c(cc1NC(=O)Nc1cccc(C)c1)oc1ccccc12	-4	9	20	-8	-10	10
CC1=NN(C(N)=S)C(=O)C1N=Nc1ccc(Cl)cc1 (centres undefined)	-74	26	9	-63	-80	-230
COc1cc2c(cc1NC(=O)CSc1nc3ccccc3[nH]1)oc1ccccc12	-6	9	80*	-1	14	19
SMILES	Jurkat NFkB inh	Beta apoptosis	CSC inhib	Gli-Sufu antag	Mdm2 MdmX PPI	697 NFkB inh
NC1=C(Br)C(=O)c2ccccc2C1=O	2	102*	59	9	43	4
COc1cccc(C(=O)OC(C)C(=O)NCC2CCCCC2)c1 (centres undefined)	3	-5	-19	4	-20	-9
CC(OC(=O)c1cccs1)C(=O)NC1CCCCC1C (centres undefined)	7	0	96*	-5	9	7
CCC(=O)c1ccc2c(c1)OCCO2	-23	-2	9	-6	-11	-21
Cc1cc2c(=Cc3ccc(N(C)C)cc3)c3ccccc3n2[n+]1C	x	x	x	83*	x	x
Cc1ccc(NC(=O)c2cc(S(=O)(=O)NCCC3=CCCCC3)ccc2F)cc1F	20	107*	13	21	14	-44
COc1cc(/C=N/Nc2ccc(F)cc2F)cc(OC)c1O	-13	-7	95*	-5	-9	-28
CC(C)Oc1ccc(CN2CCCC(CO)(Cc3ccccc3)C2)cc1CO (centres undefined)	1	-3	2	40	13	10
Cc1cc(OCC(=O)N(C)Cc2ccccc2)ccc1Cl	-35	110*	-17	-41	-1	-35
CN1/C(=C\C(=O)COc2ccc3c(c2)OCO3)C(C)(C)c2ccccc21	11	61	112*	43	2	-26
CCN(CC)c1ccc(C(=O)OCc2cc(=O)oc3cc(O)ccc23)cc1	-20	31	84*	6	36	-27
COc1ccc(C(=O)N/N=C/c2sc3ccccc3c2O)cc1	x	96*	u	17	x	x
C[C@@H](CSc1ccc(Br)cc1)CN1CC[C@H](C(C)(C)C)CCC1=O	-5	-3	123*	12	-2	-3
CSc1nc(SCC(N)=O)c2c3c(sc2n1)CN(C)CC3	-9	-5	-8	99*	0	-13
CCn1c(O)c(N=Nc2ccc3ccccc3n2)c2ccccc21	-112	6	26	-87	-125	-102
O=C(COC(=O)CNS(=O)(=O)c1ccc(Br)cc1Cl)NC1CCCC1	-13	3	1	-16	-1	-34
CC1=NNC(=O)/C1=C\c1cn(-c2ccccc2)nc1-c1ccccc1	x	109*	70	6	x	x
CS(=O)(=O)c1ccc(C(=O)OCC(=O)NC23CC4CC(CC(C4)C2)C3)cc1[N+](=O)[O-]	-6	-44	155*	-2	49	10
O=C(Nc1cccc(Cl)c1)c1nc[nH]c1C(=O)NCCCNC(=O)c1[nH]cnc1C(=O)Nc1cccc(Cl)c1	3	-1	101*	19	47	13
C(=N\Nc1nc(Nc2ccccc2)nc(Nc2ccccc2)n1)/c1ccncc1	-21	-5	15	-5	29	20
COc1ccc(S(=O)(=O)N2CCC(C(=O)Nc3ccc(S(=O)(=O)N4CCCC4)cc3)CC2)cc1OC	-7	5	-16	-8	11	-11
Cc1c(-c2cccc(Cl)c2)nc2ccccc2c1C(=O)OCC(=O)Nc1ccc2c(c1)OCO2	16	13	155*	13	46	6
CC(C)(C)c1ccc(-c2cn(-c3ccc(Br)cc3)c3[n+]2CCCS3)cc1	x	x	x	93*	x	x
CC(=O)Oc1ccc(C#C/C=C2\c3ccccc3C(=O)N2c2ccccc2)cc1	-15	5	134*	-15	19	-37
CCc1nn(CC(=O)NCCCc2ccccc2)c(=O)c2cc3c(OC)cccc3n12	-3	-2	-11	3	11	4

From PubChem
